Data published in the supplement of paper PMC11732987, “Enantioselective OTUD7B fragment discovery through chemoproteomics screening and high-throughput optimisation” (Communications Chemistry, 2025).

Legend:
Assay in all cases: log2 ratio of Biotin-Ahx-Ub-VS probe labelling (fragment/DMSO); higher = less target engagement (more negative = stronger competition), active = hit call of the paper (q ≤ 0.05, log2 ratio ≤ -1)
Conditions in all cases: compound concentration: 200 uM; treatment time: 3 h
USP16 = USP16 (UniProt Q9Y5T5)
Chain of USP16 (Q9Y5T5 whole entry, looked up, the tested form may be a part): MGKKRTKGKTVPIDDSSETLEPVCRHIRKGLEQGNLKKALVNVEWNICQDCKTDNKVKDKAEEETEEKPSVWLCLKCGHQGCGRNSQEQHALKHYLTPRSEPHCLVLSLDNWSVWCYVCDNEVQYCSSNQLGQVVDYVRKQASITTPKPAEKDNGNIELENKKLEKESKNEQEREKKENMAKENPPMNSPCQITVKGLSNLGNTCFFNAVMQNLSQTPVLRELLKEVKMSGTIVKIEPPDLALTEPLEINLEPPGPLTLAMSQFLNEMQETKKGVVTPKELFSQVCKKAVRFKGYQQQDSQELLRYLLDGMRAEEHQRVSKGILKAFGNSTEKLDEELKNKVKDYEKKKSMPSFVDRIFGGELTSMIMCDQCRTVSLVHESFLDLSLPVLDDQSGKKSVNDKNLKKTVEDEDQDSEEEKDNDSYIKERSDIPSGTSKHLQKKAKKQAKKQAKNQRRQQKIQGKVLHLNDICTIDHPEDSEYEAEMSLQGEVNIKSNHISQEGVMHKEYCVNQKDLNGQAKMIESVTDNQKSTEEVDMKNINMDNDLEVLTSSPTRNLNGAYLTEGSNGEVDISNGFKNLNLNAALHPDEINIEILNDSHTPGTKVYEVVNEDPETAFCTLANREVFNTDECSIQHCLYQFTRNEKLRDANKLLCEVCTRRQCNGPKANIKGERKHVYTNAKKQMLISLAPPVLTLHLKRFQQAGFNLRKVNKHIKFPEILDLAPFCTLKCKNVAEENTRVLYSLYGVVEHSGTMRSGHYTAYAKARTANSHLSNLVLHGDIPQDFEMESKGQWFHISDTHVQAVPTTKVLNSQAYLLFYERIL
In short: (§1)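 Labelling with Biotin-Ahx-Ub-VS (0.5 µM final, 1 h) followed a 3 h triplicate treatment of HEK293T lysate (495 µg per sample, Tris/CHAPS/IGEPAL buffer with protease inhibitors) with fragment at 200 µM or vehicle. Labelled DUBs were NeutrAvidin-enriched, digested with LysC and trypsin, and run by diaPASEF LC-MS/MS. The values, average log2 fragment/vehicle ratios by unpaired t-test, come from global-median-normalised Spectronaut label-free quantities. Proteins with ≥2 unique peptides were used.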

USP19 = target: T1, USP19 (UniProt O94966)
T1 sequence (whole entry): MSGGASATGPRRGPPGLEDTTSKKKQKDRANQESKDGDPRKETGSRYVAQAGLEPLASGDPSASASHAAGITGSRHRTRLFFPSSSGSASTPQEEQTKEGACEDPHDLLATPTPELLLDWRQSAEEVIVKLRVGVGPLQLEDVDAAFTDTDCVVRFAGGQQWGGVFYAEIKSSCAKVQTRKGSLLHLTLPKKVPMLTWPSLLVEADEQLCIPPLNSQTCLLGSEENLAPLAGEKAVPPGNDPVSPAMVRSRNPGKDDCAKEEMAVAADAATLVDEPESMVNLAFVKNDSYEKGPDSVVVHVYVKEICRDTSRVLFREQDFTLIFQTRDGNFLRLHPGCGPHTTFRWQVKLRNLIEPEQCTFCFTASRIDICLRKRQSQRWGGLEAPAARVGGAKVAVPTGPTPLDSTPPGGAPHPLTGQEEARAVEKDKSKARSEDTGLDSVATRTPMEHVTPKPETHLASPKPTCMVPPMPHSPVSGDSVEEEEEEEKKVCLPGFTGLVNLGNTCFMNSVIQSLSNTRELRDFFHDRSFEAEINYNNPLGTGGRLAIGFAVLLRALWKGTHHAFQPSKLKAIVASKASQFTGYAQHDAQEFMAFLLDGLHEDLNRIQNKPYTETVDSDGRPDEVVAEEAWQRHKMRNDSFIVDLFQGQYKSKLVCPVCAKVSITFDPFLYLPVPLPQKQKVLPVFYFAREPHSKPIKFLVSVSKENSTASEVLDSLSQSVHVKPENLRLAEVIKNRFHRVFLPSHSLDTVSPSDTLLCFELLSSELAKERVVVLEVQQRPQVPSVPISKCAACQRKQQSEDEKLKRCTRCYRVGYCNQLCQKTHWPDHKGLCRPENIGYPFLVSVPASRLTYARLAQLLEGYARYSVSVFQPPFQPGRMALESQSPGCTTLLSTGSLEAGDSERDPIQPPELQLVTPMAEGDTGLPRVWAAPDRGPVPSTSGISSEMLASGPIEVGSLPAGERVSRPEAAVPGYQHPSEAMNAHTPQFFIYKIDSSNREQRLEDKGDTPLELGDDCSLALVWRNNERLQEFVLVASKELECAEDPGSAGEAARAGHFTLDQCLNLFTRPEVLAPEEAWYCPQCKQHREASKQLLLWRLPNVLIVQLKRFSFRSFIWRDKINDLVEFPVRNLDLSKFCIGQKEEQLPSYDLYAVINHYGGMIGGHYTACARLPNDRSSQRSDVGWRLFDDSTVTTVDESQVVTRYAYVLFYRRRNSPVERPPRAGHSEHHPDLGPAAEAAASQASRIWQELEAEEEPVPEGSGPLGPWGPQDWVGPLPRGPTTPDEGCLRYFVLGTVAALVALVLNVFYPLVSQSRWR
In short: as §1

USP24 = USP24 (UniProt Q9UPU5)
Chain of USP24 (Q9UPU5 whole entry): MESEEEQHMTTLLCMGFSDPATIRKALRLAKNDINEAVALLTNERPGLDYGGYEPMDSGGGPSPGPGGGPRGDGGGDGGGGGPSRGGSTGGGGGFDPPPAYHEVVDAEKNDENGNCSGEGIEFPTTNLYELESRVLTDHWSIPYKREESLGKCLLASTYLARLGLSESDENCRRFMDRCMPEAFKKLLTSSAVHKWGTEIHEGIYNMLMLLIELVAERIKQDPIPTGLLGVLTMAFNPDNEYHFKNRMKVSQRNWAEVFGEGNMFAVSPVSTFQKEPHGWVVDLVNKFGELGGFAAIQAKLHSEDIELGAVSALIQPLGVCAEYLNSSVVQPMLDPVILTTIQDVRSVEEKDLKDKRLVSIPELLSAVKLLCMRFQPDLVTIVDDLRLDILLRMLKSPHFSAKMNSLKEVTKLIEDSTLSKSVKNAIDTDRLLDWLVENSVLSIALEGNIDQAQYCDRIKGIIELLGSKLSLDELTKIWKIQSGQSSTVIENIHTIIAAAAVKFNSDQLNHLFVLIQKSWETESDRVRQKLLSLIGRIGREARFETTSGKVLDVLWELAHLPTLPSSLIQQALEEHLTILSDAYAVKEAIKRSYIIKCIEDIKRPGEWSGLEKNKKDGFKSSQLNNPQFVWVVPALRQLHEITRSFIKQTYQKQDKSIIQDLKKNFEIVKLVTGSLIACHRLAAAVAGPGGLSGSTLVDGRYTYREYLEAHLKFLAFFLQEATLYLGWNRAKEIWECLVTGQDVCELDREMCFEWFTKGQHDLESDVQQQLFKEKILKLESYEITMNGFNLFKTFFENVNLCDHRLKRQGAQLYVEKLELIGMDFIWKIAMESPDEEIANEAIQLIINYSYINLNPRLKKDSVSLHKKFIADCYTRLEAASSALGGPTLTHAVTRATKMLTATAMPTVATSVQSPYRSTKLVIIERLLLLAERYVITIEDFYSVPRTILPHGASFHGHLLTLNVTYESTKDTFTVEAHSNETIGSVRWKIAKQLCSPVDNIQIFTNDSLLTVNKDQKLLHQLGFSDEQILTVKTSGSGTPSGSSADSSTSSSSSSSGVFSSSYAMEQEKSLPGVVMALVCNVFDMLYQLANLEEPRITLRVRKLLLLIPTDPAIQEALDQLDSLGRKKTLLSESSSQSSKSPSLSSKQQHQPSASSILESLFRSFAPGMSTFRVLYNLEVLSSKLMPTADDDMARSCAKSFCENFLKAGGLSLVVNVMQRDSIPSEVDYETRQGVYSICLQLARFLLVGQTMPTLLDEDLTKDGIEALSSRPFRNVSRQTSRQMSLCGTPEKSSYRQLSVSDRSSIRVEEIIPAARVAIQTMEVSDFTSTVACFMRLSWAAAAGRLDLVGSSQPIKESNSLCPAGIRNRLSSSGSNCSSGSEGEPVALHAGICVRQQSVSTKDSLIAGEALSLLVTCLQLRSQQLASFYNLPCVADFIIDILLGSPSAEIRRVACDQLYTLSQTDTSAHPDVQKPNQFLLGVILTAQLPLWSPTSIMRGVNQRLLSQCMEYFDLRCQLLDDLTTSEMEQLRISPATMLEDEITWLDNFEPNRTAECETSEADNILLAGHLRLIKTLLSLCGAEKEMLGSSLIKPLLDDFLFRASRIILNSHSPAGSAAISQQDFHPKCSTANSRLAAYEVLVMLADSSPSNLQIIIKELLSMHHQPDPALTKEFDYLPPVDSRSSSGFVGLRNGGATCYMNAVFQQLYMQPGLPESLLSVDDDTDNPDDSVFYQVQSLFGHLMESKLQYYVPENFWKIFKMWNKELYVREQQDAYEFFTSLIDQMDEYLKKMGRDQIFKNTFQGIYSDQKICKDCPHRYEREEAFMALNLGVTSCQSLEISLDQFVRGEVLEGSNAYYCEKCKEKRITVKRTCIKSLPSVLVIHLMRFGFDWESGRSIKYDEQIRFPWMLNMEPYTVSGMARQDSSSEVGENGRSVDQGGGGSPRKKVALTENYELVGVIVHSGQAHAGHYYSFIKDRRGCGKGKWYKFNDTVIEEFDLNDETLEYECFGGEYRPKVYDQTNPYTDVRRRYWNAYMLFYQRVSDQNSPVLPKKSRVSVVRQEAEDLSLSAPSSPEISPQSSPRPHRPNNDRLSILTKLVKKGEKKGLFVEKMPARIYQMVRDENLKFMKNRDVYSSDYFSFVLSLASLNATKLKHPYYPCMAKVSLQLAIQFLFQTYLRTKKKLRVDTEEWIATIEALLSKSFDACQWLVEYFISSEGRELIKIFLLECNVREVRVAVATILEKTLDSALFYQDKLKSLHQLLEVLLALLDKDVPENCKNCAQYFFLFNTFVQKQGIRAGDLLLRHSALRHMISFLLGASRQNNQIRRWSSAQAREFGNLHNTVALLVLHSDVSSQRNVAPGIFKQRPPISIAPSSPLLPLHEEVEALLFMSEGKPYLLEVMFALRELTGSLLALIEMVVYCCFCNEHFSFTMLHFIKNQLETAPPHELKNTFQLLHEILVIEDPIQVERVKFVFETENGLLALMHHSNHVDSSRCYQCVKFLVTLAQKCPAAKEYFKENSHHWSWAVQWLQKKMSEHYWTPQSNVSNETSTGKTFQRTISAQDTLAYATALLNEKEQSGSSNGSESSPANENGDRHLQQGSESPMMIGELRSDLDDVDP
In short: as §1

USP25 = target: T2, USP25 (UniProt Q9UHP3)
T2 sequence (whole entry): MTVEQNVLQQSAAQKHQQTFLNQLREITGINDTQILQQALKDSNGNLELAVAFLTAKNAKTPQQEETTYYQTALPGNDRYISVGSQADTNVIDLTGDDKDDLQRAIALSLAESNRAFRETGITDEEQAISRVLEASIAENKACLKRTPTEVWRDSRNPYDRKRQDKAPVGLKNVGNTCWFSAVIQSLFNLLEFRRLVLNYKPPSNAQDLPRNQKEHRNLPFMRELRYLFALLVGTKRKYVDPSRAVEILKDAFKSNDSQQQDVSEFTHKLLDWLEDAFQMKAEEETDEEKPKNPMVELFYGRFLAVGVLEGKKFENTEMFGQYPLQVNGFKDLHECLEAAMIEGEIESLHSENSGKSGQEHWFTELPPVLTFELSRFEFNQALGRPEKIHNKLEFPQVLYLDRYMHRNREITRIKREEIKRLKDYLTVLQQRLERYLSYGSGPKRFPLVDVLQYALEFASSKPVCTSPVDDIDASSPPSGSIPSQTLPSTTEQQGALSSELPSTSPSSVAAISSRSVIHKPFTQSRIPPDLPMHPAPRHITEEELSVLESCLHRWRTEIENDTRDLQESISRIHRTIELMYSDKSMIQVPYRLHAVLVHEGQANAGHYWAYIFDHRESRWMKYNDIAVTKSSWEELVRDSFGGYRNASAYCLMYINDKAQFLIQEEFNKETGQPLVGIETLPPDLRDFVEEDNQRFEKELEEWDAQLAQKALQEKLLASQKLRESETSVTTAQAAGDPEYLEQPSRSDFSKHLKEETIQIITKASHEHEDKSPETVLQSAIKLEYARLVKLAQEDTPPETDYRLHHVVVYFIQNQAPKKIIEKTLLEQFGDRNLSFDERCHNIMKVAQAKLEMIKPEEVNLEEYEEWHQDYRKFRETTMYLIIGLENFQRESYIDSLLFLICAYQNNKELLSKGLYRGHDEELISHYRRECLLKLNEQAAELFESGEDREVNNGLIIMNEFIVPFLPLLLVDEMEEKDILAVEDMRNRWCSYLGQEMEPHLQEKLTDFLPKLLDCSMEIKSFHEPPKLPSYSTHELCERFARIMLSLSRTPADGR
In short: as §1

USP28 = target: T3, USP28 (UniProt Q96RU2)
T3 sequence (whole entry): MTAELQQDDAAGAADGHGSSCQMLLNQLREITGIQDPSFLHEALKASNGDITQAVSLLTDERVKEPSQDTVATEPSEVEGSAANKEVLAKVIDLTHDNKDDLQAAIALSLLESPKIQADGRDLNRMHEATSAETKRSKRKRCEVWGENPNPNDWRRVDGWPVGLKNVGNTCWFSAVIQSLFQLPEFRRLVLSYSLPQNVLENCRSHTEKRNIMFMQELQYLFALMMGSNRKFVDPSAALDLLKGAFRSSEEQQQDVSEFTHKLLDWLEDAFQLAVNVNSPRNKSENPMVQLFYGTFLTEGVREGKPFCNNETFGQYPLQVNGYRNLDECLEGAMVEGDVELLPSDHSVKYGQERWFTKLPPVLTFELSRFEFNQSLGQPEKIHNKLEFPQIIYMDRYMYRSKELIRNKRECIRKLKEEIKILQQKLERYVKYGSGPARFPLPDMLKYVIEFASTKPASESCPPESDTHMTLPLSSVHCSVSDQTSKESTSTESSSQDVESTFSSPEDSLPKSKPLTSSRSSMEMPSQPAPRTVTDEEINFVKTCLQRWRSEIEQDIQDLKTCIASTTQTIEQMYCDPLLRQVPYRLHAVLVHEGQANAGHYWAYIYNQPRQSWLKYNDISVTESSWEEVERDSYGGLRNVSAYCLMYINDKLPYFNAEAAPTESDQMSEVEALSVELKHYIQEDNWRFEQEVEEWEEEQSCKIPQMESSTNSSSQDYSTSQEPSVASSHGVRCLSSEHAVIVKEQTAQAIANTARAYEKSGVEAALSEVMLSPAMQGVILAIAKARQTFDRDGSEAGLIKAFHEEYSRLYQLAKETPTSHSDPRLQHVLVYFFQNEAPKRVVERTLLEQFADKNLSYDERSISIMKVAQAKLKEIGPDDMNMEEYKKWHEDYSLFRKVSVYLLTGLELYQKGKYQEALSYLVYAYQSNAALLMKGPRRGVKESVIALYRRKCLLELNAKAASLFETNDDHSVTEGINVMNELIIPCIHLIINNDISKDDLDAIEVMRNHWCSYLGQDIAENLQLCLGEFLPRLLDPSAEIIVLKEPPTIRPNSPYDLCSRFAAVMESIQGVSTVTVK
In short: as §1

Measured: log2 ratio of Biotin-Ahx-Ub-VS probe labelling

Cc1n[nH]c(=O)c2c(NC(=O)CCl)oc(C)c12
inactive: USP16 -0.0991 | USP19 -0.168 | USP24 -0.0362 | USP25 0.114 | USP28 -0.11
